Hits are enriched below; roughly 2.1% of the tested compounds scored in any of these assays.
ABCB6 inh MLPCN – inhibitors of human ABC transporter ABCB6; K562-ABCB6 porphyrin accumulation, flow cytometry, 1 h; hits give low values; fluorescence ratio to DMSO, % at 10 µM; actives 0.19% (n = 360,000);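 active means fluorescence ratio to DMSO below 75%, the collection mean minus 3 SD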;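 further: signal is porphyrin accumulated inside mitochondria; 100% equals median channel fluorescence of DMSO control wells; lower ratio means ABCB6 inhibition with less porphyrin fluorescence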
SMARCA2 activ – SMARCA2 function activation, primary screen. MG213 cells, MMTV-luciferase reporter, dexamethasone, overnight. activation, % at 9.1 µM. actives 1% (n = 370,000). AID 652017; in the data active means activation above about 7.8%;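 further: 0% = vehicle wells and 100% = reference activator wells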
bovine MsrA act – bovine methionine sulfoxide reductase A activation. purified bovine MsrA, absorbance read-out. activation, % at 10.6 µM. actives 0.3% (n = 360,000); in the data active means activation above about 7.5%;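 further: 0% = vehicle and 100% = reference activator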
MsrA inhibitor – bovine MsrA inhibition; inhibition, % at 15.5 µM; AID 651718; purified bovine MsrA, absorbance read-out; actives 0.75% (n = 360,000);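 further: 0% = vehicle wells with enzyme and 100% = reference inhibitor wells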
MsrA inh confirm – bovine MsrA inhibition, confirmed; shares compounds with MsrA inhibitor; purified bovine MsrA, absorbance read-out; actives 41% (n = 2,300); inhibition, % at 15.5 µM;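 further: coupled to thioredoxin reductase with NADPH and selenocystamine and DMSO as substrate; 0% = vehicle only and 100% = full effect of reference inhibitor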
An asterisk follows results filed as active; i = inactive; nt = no result shown. Unless noted, no stated cut-off is given here; in the data, active means inhibition above about 4.5%; inactive means the rest.

SMILES | ABCB6 inh MLPCN | SMARCA2 activ | bovine MsrA act | MsrA inhibitor | MsrA inh confirm
COc1ccc(-c2cc(=O)oc3c(C)c(O)ccc23)cc1 | 104.0 | -4.2 | -3.6 | 12.1* | 2.7
Oc1[nH]c2ccccc2c1C1=NCCCC1 | 93.0 | -1.1 | 2.4 | 4.9* | 3.6
C/C(=N\Nc1ccc(S(N)(=O)=O)cc1[N+](=O)[O-])c1ccco1 | 93.0 | -2.1 | -6.8 | 9.2* | 5.4*
O=C(N/N=C/C(Cl)=C/c1ccc([N+](=O)[O-])cc1)C(=O)Nc1cccc(C(=O)O)c1 | 100.0 | 0.9 | -5.3 | 9.2* | 5.3*
COC(=O)C1CN(Cc2cn(Cc3ccc(F)cc3)nn2)CCS(=O)(=O)N1Cc1ccc(F)cc1 (centres undefined) | nt | -2.3 | nt | nt | nt
COc1ccc(-c2cc(=O)oc3c(C)c(OC(C)C(C)=O)ccc23)cc1 (centres undefined) | i | -2.9 | -1.9 | 22.2* | 16.3*
O=C(CSc1nnc(COc2ccc(Cl)cc2)n1Cc1ccco1)Nc1ccc2c(c1)OCO2 | nt | -1.1 | nt | nt | nt
CS(=O)(=O)N[C@@H]1C[C@@H]2O[C@H](CO)CC[C@@H]2O[C@@H]1CCc1ccc(/C=C/c2ccccc2)cc1 | nt | -3.4 | nt | nt | nt
CCN(CC)C(=O)CC[C@H]1CC[C@]2(CCCN(Cc3ccccn3)C2)O1 | nt | 1.9 | nt | nt | nt
COC(=O)[C@]12C[C@H](CC(=O)N3CCSCC3)C(=O)N(Cc3cccc4ccccc34)C1=C[C@H](COCc1ccccc1)O[C@@H]2C | nt | -3.1 | nt | nt | nt
O=C(O)CC/C(=N\Nc1ccc(S(=O)(=O)N2CCOCC2)cc1[N+](=O)[O-])c1cccs1 | 90.0 | 1.3 | -11.6 | 4.9* | 4.7*
CCc1cc2c(=O)c(-c3nc4ccccc4n3C)c(C)oc2c(CN2CCOCC2)c1O | 95.0 | -3.8 | -9.8 | 5.0* | 1.4
COc1ccc(-c2cc(C(F)(F)F)c(C#N)c(SCC(=O)O)n2)cc1 | 97.0 | -3.0 | -1.8 | 2.2 | nt
Cc1cc(O)c2c(-c3ccccc3)cc(=O)oc2c1 | 79.0 | -1.7 | 3.6 | 8.5* | 1.8
CCN(CC)c1ccc(C=NNC(=O)Cc2cc(=O)[nH][nH]2)c(O)c1 | nt | -5.3 | nt | nt | nt
COCCNC(=S)N/N=C(\C)c1ccc(OC)cc1 | 98.0 | 1.0 | -3.2 | 2.1 | nt
Nc1ccc(-c2nc3ncccc3o2)cc1 | 102.0 | 0.7 | -5.7 | 6.9* | 4.6*
CC(C)(C)OC(=O)N/N=C\C=C\c1ccc2c(c1)OCO2 | 95.0 | 6.7 | -4.4 | 5.1* | 3.5
CCOC(=O)CN1C(=O)N(c2ccc(OC)cc2)[C@H]2CC3c4ccccc4C[C@]3(C)[C@@H](C(=O)N(C)C3CCCCC3)C[C@H]21 (some centres undefined) | nt | -5.9 | nt | 0.6 | nt
